G9a inh: G9a (human) methyltransferase inhibition | Q96KQ7 | G9a H3K9 monomethylation, AlphaScreen, 2 h | Potency, µM (top dose mostly 102 µM), without a hit: at the highest dose activity, negative = inhibition, hits mostly inhibitors | 8.8% of 350,000 active | AID 504332; also: potency is read from the fitted curve at half-maximal effect; nearly all actives have a fitted effect of over 75% in size
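Signal arises when biotinylated H3K9 peptide, once monomethylated, bridges streptavidin donor and antibody-captured acceptor beads. Enzyme at 20 nM was preincubated 15 min with test compounds; peptide 500 nM and SAM 20 uM then reacted for 2 h.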
Sfp inh: blocks B. subtilis Sfp PPTase activity | Q9F4F7 | Biochemical Sfp PPTase activity, qHTS | Potency, µM, inactives show largest response in the series, negative = inhibition, actives largely listed as inhibitors | 3.5% of 310,000 active | AID 1490;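 also: the enzyme is Sfp with the accession as filed and its product quenches rhodamine fluorescence; potency is read from the fitted curve at half-maximal effect; 0% = enzyme reaction without inhibitor and -100% = no enzyme wells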
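Fluorescence-quenching assay with 15 nM Sfp, 5 uM rhodamine-CoA and 12.5 uM BHQ-2-labelled ybbR peptide in pH 7.6 Hepes/MgCl2 buffer. Enzyme was pre-incubated with compound for 15 min at room temperature. Rate was taken from the 30-min fluorescence change (525/598 nm).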
Mm-Cpn inhibitor: inhibitors of Methanococcus maripaludis chaperonin TRiC (MmCpn); purified Mm-Cpn ATPase, ADP Transcreener TR-FRET; 0.031% of 330,000 active; Potency, µM (top dose mostly 76.9 µM), for inactives: at the top dose activity, negative = inhibition, usual class: inhibitors; also: potency is read from the fitted curve at half-maximal effect; nearly all actives have a fitted effect of over 80% in size
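Measured: ADP formation by purified Mm-CPN. Conditions: 25 nM protein, 10 uM ATP, Tris pH 7.4 with Mg2+, K+ and DTT, 37°C for 30 min. Detection: Transcreener HTRF after 30 min at room temperature.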
CCT modulator: modulators of cytosolic chaperonin (CCT/TRiC) activity; purified chaperonin ATPase assay, HTRF ADP detection, 30 min; activity change, % (concentration not given with the values), hits read low; 0.3% of 360,000 active; AID 651819; in the data active = activity change below about -30%
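Enzyme 40 or 20 nM (batch-dependent) in Tris pH 7.4/KCl/MgCl2/DTT; cpd 76 uM single point; ATP 10 uM; 30 min 37 °C; Transcreener ADP HTRF detection, 30 min RT; ratio 665/615.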
PLK1 PBD block: blocks phosphopeptide binding to human PLK1 polo-box domain | P53350 | 2.8% of 360,000 active | Potency, µM, for the others: max response, negative = inhibition, actives largely listed as inhibitors | AID 720504 | Plk1 PBD binding of FITC phosphopeptide, fluorescence polarization; also: potency is read from the fitted curve at half-maximal effect; series mostly up to about 57 µM; nearly all actives have a fitted effect of over 65% in size
Target sequence (P53350 whole entry, looked up, the tested form may be a part): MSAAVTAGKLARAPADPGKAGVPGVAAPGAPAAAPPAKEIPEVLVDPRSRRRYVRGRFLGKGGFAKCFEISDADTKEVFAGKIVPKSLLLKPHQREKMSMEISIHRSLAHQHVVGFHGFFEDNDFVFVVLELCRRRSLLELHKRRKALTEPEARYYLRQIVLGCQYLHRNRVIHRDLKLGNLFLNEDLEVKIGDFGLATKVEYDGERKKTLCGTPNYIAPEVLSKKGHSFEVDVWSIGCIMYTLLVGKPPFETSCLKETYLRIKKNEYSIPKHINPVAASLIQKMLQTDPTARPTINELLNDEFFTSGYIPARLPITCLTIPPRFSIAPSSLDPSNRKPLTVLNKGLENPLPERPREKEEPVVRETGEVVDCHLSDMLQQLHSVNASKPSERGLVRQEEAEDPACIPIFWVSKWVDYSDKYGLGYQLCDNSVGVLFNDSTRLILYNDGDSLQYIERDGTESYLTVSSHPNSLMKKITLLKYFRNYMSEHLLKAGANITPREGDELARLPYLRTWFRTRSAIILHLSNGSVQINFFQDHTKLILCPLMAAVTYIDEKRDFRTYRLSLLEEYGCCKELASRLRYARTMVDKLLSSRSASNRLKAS
VDR inhibitor: vitamin D3 receptor (human) inhibition | P11473 | VDR-SRC2-3 peptide fluorescence polarization, 2 h | 0.93% of 400,000 active | Potency, µM, inactives show max response, negative = inhibition, most hits filed as inhibitors; also: potency is read from the fitted curve at half-maximal effect
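Compounds are added to VDR with labelled SRC2-3 coactivator peptide and held 2 h at room temperature. Inhibition of the VDR–peptide interaction is then read as a change in fluorescence polarization.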
* marks the source's active call; other numbers are inactive results; ? = inconclusive; . = not tested or not shown; [ ] = another dose, or the depositor's remark. Sampled rows, rich in hits. Any-hit rate of the full collection: about 10%. Unless noted, calls follow the shape of the dose curve; as a rule, active = well fitted curve in the direction sought with a large enough effect; inconclusive = small, poorly fitted or top-dose-only effect, or another doubt; inactive = no such curve, though single readings can be large; an effect the other way counts as inactive or inconclusive. Unless noted, % is scaled to controls: 0 for no effect and ±100 for the full control effect.

SMILES | G9a inh | Sfp inh | Mm-Cpn inhibitor | CCT modulator | PLK1 PBD block | VDR inhibitor
CCC1CCc2c(sc(NC(=O)C3c4ccccc4Oc4ccccc43)c2C#N)C1 (stereo not given) | -39.4%[59 µM] | . | . | . | . | -15.7%
Cc1ccc(-n2nc(-c3ccccc3)cc2Nc2ccccc2N)cc1 | ? | -3.4% | 1.3% | 2.5 | -0.8% | -11.7%
COc1ccc(OC)c(NC(=O)/C=C/c2ccc(S(=O)(=O)N3CCOCC3)cc2)c1 | 50.1µM* | . | -0.3% | -3.9 | -14.2% | 9.6%
CCC(C)C(=O)OC1CCC=C2C=CC(C)C(CCC3CC(O)CC(=O)O3)C21 (stereo not given) | . | . | . | 0.3 | 3.7% | 1.1%
c1n[nH]c(NC2=NCCC2)n1 | 1.1% | 44.7µM* | 0.7% | 1.8 | -12.7% | -2.2%
CCC(=O)c1ccc(OCC(O)CN2CCN(c3ccccn3)CC2)cc1 (stereo not given) | -5.1% | 20.4% | -2.9% | 0.7 | -10.4% | 6.9%
Nc1ccccc1Nc1cc(-c2ccccc2)[nH]n1 | 39.8µM* | -1.7% | -2.4% | 0.5 | -5.5% | 11.3%
O=C(Nc1ccc(Cl)cc1)C1CCN(c2nc3ccccc3n3cccc23)CC1 | -38.5%[59 µM] | . | . | . | . | 4.0%
OCC(O)C(O)C(O)C(O)C1NCCS1 (stereo not given) | 50.1µM* | -2.9% | 2.9% | -1.7 | -16.8% | -32.4%
CCSc1ccc2cc(OC)ccc2[n+]1CC | 20µM* | ? | -2.0% | -0.7 | -16.9% | -11.4%
C/C(=N\NC(=O)c1ccc(N(C)C)cc1)c1ccc(C)c(C)c1 | 44.7µM* | 14.4% | 1.6% | -0.3 | -7.7% | -20.0%
S=c1[nH]nc(C2CCCCC2)n1/N=C/c1ccccc1Br | 7.08µM* | -6.3% | 1.9% | -1.5 | 11.9µM* | -28.7%
N#CC(c1ccc(Cl)cc1)c1ncc(C(F)(F)F)cc1Cl (stereo not given) | 110.1%[59 µM] | 0.1% | 0.1% | -1.3 | -8.6% | -19.2%
CCc1ccccc1NC(=O)Cn1nc(CC)n2c(cc3sccc32)c1=O | 0.9%[59 µM] | . | . | . | . | -5.6%
c1ccc(Nc2c(-c3ccco3)nc3ccccn23)cc1 | ? | -5.8% | -5.5% | 0.8 | -2.4% | 0.2%
CCC/C(O)=C1\C(=O)CC(C)(C)CC1=Nc1ccccc1O | 2.8% | 8.6% | -4.4% | -5.0 | 13.4µM* | 79.4µM*
COc1ccc2c(CC(=O)Nc3ccc(OC)c(S(=O)(=O)N4CCOCC4)c3)coc2c1 | 0.0%[59 µM] | 8.6% | 0.6% | -0.5 | -5.1% | -10.9%
CCc1n[nH]c(=S)n1/N=C/c1ccc(N(CC)CC)cc1 | 1.78µM* | -33.2% | -0.7% | 2.0 | -11.8% | -14.5%
Cc1ccccc1-c1ccc2ncnc(-n3ccnc3)c2c1 | -37.1%[0.501 µM] | 10.8% | . | . | . | 14.1µM*
N#C/C(=C\c1ccncc1)c1nc2ccccc2[nH]1 | ? | 2.6% | -0.7% | -1.5 | -2.3% | -0.1%
Cc1ccc2nc(-c3ccc(C)s3)c(Nc3ccc4c(c3)OCCO4)n2c1 | -29.3%[59 µM] | . | . | . | . | -5.2%
CCOc1cc(N2CCOCC2)c(OCC)cc1NC(=O)CCC1CCCC1 | -3.5%[59 µM] | -20.5% | -2.7% | -2.0 | 0.9% | -0.7%
CCCC[C@@H]1CCCO[C@@](C(=O)NCC2CC2)(C(F)(F)F)C1 | . | 9.4% | . | . | . | -17.5%
CC[C@H](C)[C@H](NC(=O)CNC(=O)[C@H](CCCNC(=N)N)NC(=O)[C@H](CO)NC(=O)[C@H](C)NC(=O)[C@H](Cc1ccc(O)cc1)NC(=O)[C@H](Cc1c[nH]c2ccccc12)NC(=O)[C@H](C)NC(=O)[C@@H]1CCCN1C(=O)[C@H](CC(N)=O)NC(=O)[C@@H](NC(=O)[C@H](CC(=O)O)NC(=O)[C@@H]1CCCN1C(=O)[C@@H](NC(=O)[C@H](CCCNC(=N)N)NC(=O)[C@@H](NC(=O)[C@H](CCC(=O)O)NC(=O)[C@H](CCSC)NC(=O)[C@H](CO)NC(=O)[C@H](Cc1cnc[nH]1)NC(=O)[C@H](CCCNC(=N)N)NC(=O)[C@H](Cc1cnc[nH]1)NC(=O)[C@@H](NC(=O)[C@H](CCCNC(=N)N)NC(=O)[C@@H](N)CO)[C@@H](C)O)[C@@H](C)CC)[C@@H](C)O)[C@@H](C)CC)C(=O)N[C@@H](CCCNC(=N)N)C(=O)N1CCC[C@H]1C(=O)N[C@H](C(=O)NCC(=O)N[C@@H](CCCNC(=N)N)C(=O)N[C@@H](Cc1ccccc1)C(N)=O)C(C)C | . | 17.3% | . | . | . | -1.3%
Cc1ccccc1Cn1cc(NC(=O)c2cc(C3CC3)on2)cn1 | 39.8µM* | 5.3% | -0.7% | -1.9 | -16.8% | -13.3%
O=C(N[C@H]1CCCc2ccccc21)O[C@@H]1C(=O)c2cc(Br)ccc2O[C@H]1c1ccc2c(c1)OCO2 | . | -18.4% | . | . | . | 0.5%
O=C(NCCc1ccccc1)c1cc(Sc2ccc(F)cc2F)nc2ccccc12 | -3.5%[59 µM] | . | . | . | . | 12.6%

Screening data (PubChem BioAssay)
